The text below walks through data of PubChem BioAssay (EPA / NIEHS).

Molecules are shown by their SMILES. Results filed as inconclusive are left out. The source made the active and inactive calls. Rule for the calls, unless noted: active = hit-call score of the fitted dose curve at least 0.9, where 1 is the maximum; inactive = score below 0.9.

Test [1] can be described thus: CCTE_Shafer_MEA_dev_LDH: CCTE's Lactate Dehydrogenase Assay for Cytotoxicity in the Neural Network Formation Assay, Shafer Lab (AID 2284068; active = hit-call score of the fitted dose curve at least 0.9, where 1 is the maximum;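 note: exposure for twelve days from plating with re-dosing on DIV 5 and 9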). The gist of the method:
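Rat cortical primary neurons, MEA culture; dosing day 0–12, full medium plus compound exchange DIV 5, 9. Read-out: LDH enzyme activity, spectrophotometric. DMSO = negative control/baseline; signal loss → cytotoxicity.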

Test [2] can be described thus: CCTE_Shafer_MEA_dev_mutual_information_norm: CCTE's Neural Network Formation Assay for Mutual Information Normalization, Shafer Lab (AID 2284091). The gist of the method: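 Developing rat cortical networks on 16-electrode MEA wells are treated throughout formation (DIV 0–12). Shared electrode information is recorded four times, converted to area-under-curve, and fitted for decreases against DMSO vehicle.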

Test [3] is described as follows: CCTE_Shafer_MEA_dev_correlation_coefficient_mean: CCTE's Neural Network Formation Assay for Mean Correlation Coefficient, Shafer Lab (AID 2284093).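 For AC50: well mean pairwise spike train correlation integrated as AUC over recording days 5 to 12; potency fitted for loss of correlation relative to DMSO vehicle wells.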 In outline: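 Rat cortical cultures, 1.5 x 10^5 cells/well, dosed from day 0 for 12 days. Spontaneous spikes recorded DIV 5/7/9/12; electrode-pair correlation coefficients averaged, AUC taken. Fit in loss direction vs DMSO.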

Test [4] is described as follows: CCTE_Shafer_MEA_acute_LDH: CCTE's Lactate Dehydrogenase Assay for Cytotoxicity in the Neural Acute Assay, Shafer Lab (AID 2284086; active = hit-call score of the fitted dose curve at least 0.9, where 1 is the maximum;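 note: active means LDH release rises above DMSO vehicle level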). In outline:
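Released lactate dehydrogenase, read at 490 nm, indicated cytotoxicity after acute 40-min compound treatment of rat cortical neuron networks grown on 48-well MEA plates.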

Test [5] is described as follows: CCTE_Mundy_HCI_Cortical_Synap_Neur_Matur_NeuriteSpotCountPerNeuriteLength: CCTE's Synaptogenesis and Neurite Maturation Assay in rat cortical cells for Neurite Spot Count per Neurite Length, Mundy Lab (AID 2284210). In outline:
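Primary rat cortical neurons, compound exposure DIV 7–12, 288.33 h endpoint. Hoechst, anti-MAP2 and anti-synaptophysin labelling; neurite-associated puncta per neurite length scored by automated imaging relative to DMSO controls.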

The nature of test [6]: CCTE_Mundy_HCI_Cortical_Synap_Neur_Matur_BPCount: CCTE's Synaptogenesis and Neurite Maturation Assay in rat cortical cells for Branch Point Count, Mundy Lab (AID 2284211). The gist of the method:
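Branch point number is quantified by automated imaging of fluorescently labelled neurites and synapses in rat primary cortical neurons exposed from DIV 7 to DIV 12. Activity is analysed relative to DMSO negative control.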

A short description of test [7]: CCTE_Mundy_HCI_Cortical_NOG_NeuriteCount: CCTE's Neurite Outgrowth Assay in rat cortical cells for Neurite Count, Mundy Lab (AID 2284212).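 Note: cells fixed about two days after chemical exposure began.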 In outline:
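Neurite number per cell from high-content imaging of betaIII-tubulin immunostaining, with Hoechst nuclear counterstain.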

Test [8] is described as follows: CCTE_Mundy_HCI_Cortical_Synap_Neur_Matur_NeuriteLength: CCTE's Synaptogenesis and Neurite Maturation Assay in rat cortical cells for Neurite Length, Mundy Lab (AID 2284214). The gist of the method:
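Neurite length in rat primary cortical cultures is imaged after MAP2, synaptophysin and Hoechst staining. Dosing starts DIV 7, ending DIV 12; DMSO serves as negative control and baseline.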

Test [9] can be described thus: CCTE_Mundy_HCI_Cortical_Synap_Neur_Matur_NeuriteSpotCountPerNeuron: CCTE's Synaptogenesis and Neurite Maturation Assay in rat cortical cells for Neurite Spot Count per Neuron Count, Mundy Lab (AID 2284215). The gist of the method: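 Rat primary cortical cultures given AraC at DIV 5, dosed from DIV 7 to DIV 12 with media change. Fixed, stained for MAP2, synaptophysin and Hoechst; neurite-associated synaptophysin puncta per neuron quantified by high-content imaging versus DMSO.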

The nature of test [10]: TAMU_PeakParms_SingleDonor1434_Chronotropy: Texas A&M University (TAMU) 1.5-hr Human Induced Pluripotent Stem Cell (iPSC)-derived Cardiomyocytes Calcium (Ca+2) Flux Assay for Cardiotoxicity: Chronotropy (changes in peak frequency) (AID 2284217). As to conditions: actives raise or lower the signal. In outline:
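iPSC-CMs, donor 1434; 4 conc (0.2–100 uM), 0.5% v/v DMSO, 90 min, 37C/5% CO2; Ca2+ flux fluorescence → peak.freq.avg; peak.freq.avg = 0 dropped; bidirectional fit vs DMSO; EC05 POD.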

Test [11] can be described thus: CCTE_Mundy_HCI_Cortical_Synap_Neur_Matur_SynapseCount: CCTE's Synaptogenesis and Neurite Maturation Assay in rat cortical cells for Synapse Count, Mundy Lab (AID 2284218). In outline:
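Synapse count per neuron is measured in rat cortical neurons exposed to chemicals between DIV 7 and DIV 12, with glial growth arrested by AraC at DIV 5. Synaptophysin and MAP2 staining is imaged automatically; activity is fitted relative to DMSO.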

A short description of test [12]: CCTE_Mundy_HCI_hN2_NOG_NeuriteLength: CCTE's Neurite Outgrowth Assay in human hN2 cells for Neurite Length, Mundy Lab (AID 2284220; active = hit-call score of the fitted dose curve at least 0.9, where 1 is the maximum). In outline: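 Plate hNP1-derived neurons, then add chemical 2 h later as a 1/10 dilution. Stain with anti-βIII-tubulin then Alexa Fluor-488 secondary, and image automatically to measure neurite length.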
Test [13] in a line: CCTE_Mundy_HCI_hN2_NOG_NeuronCount: CCTE's Neurite Outgrowth Assay in human hN2 cells for Neuron Count, Mundy Lab (AID 2284221; active = hit-call score of the fitted dose curve at least 0.9, where 1 is the maximum). The gist of the method: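 Read-out is the number of betaIII-tubulin-positive neurons imaged by automated high-content analysis, with DMSO as negative control.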
Test [14] relates to DIO3 (gene 1735). Put plainly: CCTE_GLTED_hDIO3: CCTE's human Deiodinase 3 (DIO3) Inhibition Assay, Great Lakes Toxicology and Ecology Division (GLTED) Lab (AID 2284055; active = hit-call score of the fitted dose curve at least 0.9, where 1 is the maximum;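 note: potency is for inhibition seen as loss of released iodide signal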). In outline:
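Enzyme activity is tracked as iodide release from substrate by recombinant human DIO3 over 3 h with chemical present. A second Sandell-Kolthoff step converts iodide to an absorbance signal, fitted relative to DMSO.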

The nature of test [15]: CCTE_Shafer_MEA_dev_AB: CCTE's Alamar Blue Assay for Cytotoxicity in the Neural Network Formation Assay, Shafer Lab (AID 2284083; active = hit-call score of the fitted dose curve at least 0.9, where 1 is the maximum;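 note: resazurin reduction fluorescence as viability of cultured neurons; twelve days of exposure from plating with re-dosing on DIV 5 and 9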). In outline:
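Rat cortical primary cultures, 1.5 x 10^5 cells/well on MEA; continuous compound exposure over 12 days of network development, re-dosed with full medium change DIV 5 and 9. Alamar Blue fluorescence; loss of signal = cytotoxicity vs DMSO baseline.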
For orientation: Resazurin is reduced to fluorescent resorufin, in cell work by metabolically active cells.

Test [16] in a line: CCTE_Mundy_HCI_Cortical_NOG_NeuriteLength: CCTE's Neurite Outgrowth Assay in rat cortical cells for Neurite Length, Mundy Lab (AID 2284213). The gist of the method: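 Neurite length was read by high-content imaging of βIII-tubulin-labelled neurites in rat primary cortical cultures. Activity was fitted relative to DMSO.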
A short description of test [17]: CCTE_Mundy_HCI_hN2_NOG_NeuriteCount: CCTE's Neurite Outgrowth Assay in human hN2 cells for Neurite Count, Mundy Lab (AID 2284219; active = hit-call score of the fitted dose curve at least 0.9, where 1 is the maximum). In outline:
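In this morphology assay, hNP1-derived neurons received test chemical 2 h post-plating and were fixed two days later in warm paraformaldehyde/sucrose containing Hoechst 33342. Neurites, labelled by rabbit anti-βIII-tubulin (1:800) and Alexa Fluor-488 (1:500), were counted automatically.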

For orientation: AC50 means the midpoint of the concentration-response curve, whichever way the signal moves.

For the compound `Nc1nc2ncc(CNc3ccc(C(=O)N[C@@H](CCC(=O)O)C(=O)O)cc3)nc2c(=O)[nH]1`, the outcome in test [1], in test [2] and in test [3] was inactive.

As to `Cn1cnc([N+](=O)[O-])c1Sc1ncnc2nc[nH]c12`, the call in test [4] was inactive.

As for `O=C1CCC(N2C(=O)c3ccccc3C2=O)C(=O)N1` (centres undefined), the compound was classed as inactive in test [1], in [2], in test [3], in test [5], in test [6] and in test [7]. In addition, the compound was classed as inactive in [8], in test [9], in [10], in test [11], in test [12] and in test [13].

Consider `CCCCCCCCCCCCc1ccccc1`, for which, in [4], the outcome was inactive.

Regarding `O=C(OC[C@H]1O[C@@H](OC(=O)c2cc(O)c(O)c(OC(=O)c3cc(O)c(O)c(O)c3)c2)[C@H](OC(=O)c2cc(O)c(O)c(OC(=O)c3cc(O)c(O)c(O)c3)c2)[C@@H](OC(=O)c2cc(O)c(O)c(OC(=O)c3cc(O)c(O)c(O)c3)c2)[C@@H]1OC(=O)c1cc(O)c(O)c(OC(=O)c2cc(O)c(O)c(O)c2)c1)c1cc(O)c(O)c(OC(=O)c2cc(O)c(O)c(O)c2)c1`, the AC50 in [14] was 14800 nM (active).

Regarding `CCC(C)(C)C(=O)O[C@H]1C[C@@H](C)C=C2C=C[C@H](C)[C@H](CC[C@@H]3C[C@@H](O)CC(=O)O3)[C@H]21`, the AC50 in test [14] is 97800 nM (active); in [1], 368 nM (active); in [15] it was 1750 nM (active); in [3], 1510 nM (active). Besides, the compound was called inactive in [4] and in test [2].

`CCCCCCc1ccc(O)cc1O`: the compound was called inactive in test [4] and in [10].

For the compound `COc1ccc(-n2nc(C(F)F)cc2-c2ccc(S(C)=O)cc2)cc1` (centres undefined), in test [1], the half-maximal activity concentration (AC50) is 603 nM (active). Further, the outcome in [15], in test [2] and in test [3] was inactive.

As to `CC[C@H]1OC(=O)[C@H](C)[C@@H](O[C@H]2C[C@@](C)(OC)[C@@H](O)[C@H](C)O2)[C@H](C)[C@@H](O[C@@H]2O[C@H](C)C[C@H](N(C)C)[C@H]2O)[C@](C)(O)C[C@@H](C)C(=O)[C@H](C)[C@@H](O)[C@]1(C)O`, the result in test [15], in [4], in [2], in [3], in [5] and in [6] was inactive. In addition, the compound was classed as inactive in [7], in test [16], in test [8], in test [9] and in test [11].

In the case of `CCCCC(CC)COC(=O)CCCCCCCCC(=O)OCC(CC)CCCC` (centres undefined), the compound was called inactive in test [4].

As to `NC(=O)NO`, the call in test [2], in [3], in test [5], in [6], in test [7] and in test [16] was inactive. Further, the compound was called inactive in test [8], in test [9], in test [10], in [11], in test [17] and in test [12].
